The sample as a whole holds a higher share of hits than the screen did.
Giardia FBPA inh: Giardia lamblia aldolase inhibition. A8B2U2. purified Giardia FBPA. Potency, µM (series often up to 59.6 µM), without a hit: top-dose activity, negative = inhibition, actives largely listed as inhibitors. 0.71% of 290,000 active; note: potency is the fitted concentration of half-maximal effect; % is set by controls: 0 for no effect and ±100 for the full control effect; nearly all actives have a fitted effect of over 55% in size
Target sequence (A8B2U2 whole entry, looked up): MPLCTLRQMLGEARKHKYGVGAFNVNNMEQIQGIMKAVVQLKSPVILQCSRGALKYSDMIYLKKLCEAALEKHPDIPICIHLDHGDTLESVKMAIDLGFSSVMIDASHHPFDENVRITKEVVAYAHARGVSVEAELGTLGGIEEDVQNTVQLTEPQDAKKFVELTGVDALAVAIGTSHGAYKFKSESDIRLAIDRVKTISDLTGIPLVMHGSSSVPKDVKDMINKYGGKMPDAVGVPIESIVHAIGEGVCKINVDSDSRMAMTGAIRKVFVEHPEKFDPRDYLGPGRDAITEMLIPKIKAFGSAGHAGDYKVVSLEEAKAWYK
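40 nM FBPA preincubated 10 min at RT with compound (up to 57.5 uM final), then substrate plus GAPDH/TPI/NAD/arsenate coupling and diaphorase/resazurin added. Fluorescence read after 20 min at RT, 525/598 nm.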
RE007 growth inh: less growth of the S. pombe RE007 Vpr strain | S. pombe RE007 Vpr strain, BacTiter-Glo ATP luminescence, 24 h | Potency, µM (series often up to 92.2 µM), without a hit: at the highest dose activity change, negative = less growth, most hits filed as inhibitors | 0.21% of 360,000 active | AID 651644; active = well fitted falling curve with a large enough effect; inconclusive = small, poorly fitted or top-dose-only effect; inactive = no such curve, though single readings can be large or run the other way; note: potency is the fitted concentration of half-maximal effect; % is set by controls: 0 for no effect and ±100 for the full control effect; nearly all actives have a fitted effect of over 50% in size
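Fission yeast RE007 carrying one integrated HIV-1 vpr copy, seeded at OD 0.01 in PMG+AL medium with 23 nL pinned compound. Grown 24 h at 30 degrees; viability read by BacTiter-Glo luminescence after 5 min.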
Cycloheximide cs: counter-screen hit for Shiga toxin inhibitors, cycloheximide; AID 2314; 12% of 300,000 active; max response, %; cell reporter, cycloheximide protein synthesis inhibition counterscreen; in the data active = max response mostly above about 13%, no sharp cut-off; inactive = mostly below about 14%; note: read at 38.3 µM for the half of the compounds with a filed dose; 0% is about no effect
Shiga toxin inh: inhibitors of Shiga toxin in Vero cells | Vero cells, Shiga toxin protein synthesis inhibition reporter | inhibition, % at 38.7 µM | 9.2% of 290,000 active; in the data active = inhibition mostly above about 28%, no sharp cut-off; inactive = mostly below about 43%; note: 0% is about no effect
LmPK inh: LmPK (Leishmania mexicana) enzyme inhibition; Q27686; purified LmPK, Kinase-Glo ATP luminescence, 1 h; Potency, µM (top dose mostly 57.5 µM), for the others: at the highest dose activity change, negative = inhibition, actives largely listed as inhibitors; 0.37% of 290,000 active; AID 1721; note: potency is the fitted concentration of half-maximal effect; % is set by controls: 0 for no effect and ±100 for the full control effect
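Pyruvate kinase activity monitored as ATP production (luciferase luminescence). Conditions: 0.1 nM enzyme, 0.5 mM PEP, 0.1 mM ADP, 1 h, RT; normalized against uninhibited and no-enzyme wells.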
Tb PYK inh: blocks Trypanosoma brucei pyruvate kinase | Potency, µM (titrated, usually from 76.8 µM), without a hit: top-dose activity, negative = inhibition, actives largely listed as inhibitors | 0.12% of 410,000 active | Q57TT1 | AID 624173 | TbPYK enzyme, Kinase-Glo Plus ATP luminescence, 45 min; note: potency is the fitted concentration of half-maximal effect; % is set by controls: 0 for no effect and ±100 for the full control effect; nearly all actives have a fitted effect of over 50% in size
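Luminescence from Kinase-Glo Plus, added after a 45-minute room-temperature reaction, served as the end-point read-out. The enzyme and substrate were preincubated with compound before ADP (130 uM final) initiated turnover. Concentration-effect curves came from normalized qHTS data.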
Numbers without * were called inactive; [ ] = another dose, or the depositor's remark. Unless noted, calls come from the whole dose curve; as a rule, active = well fitted curve in the direction sought with a large enough effect; inconclusive = small, poorly fitted or top-dose-only effect, or another doubt; inactive = no such curve, though single readings can be large; an effect the other way counts as inactive or inconclusive.

Results for CCOc1cc(CNC(=O)Cn2c(=O)c3cccn3c3ccc(F)cc32)cc(OCC)c1OCC ?
Tb PYK inh: 1%

What do the screens show for `Cc1cc(/C=N/NC(=O)c2ccoc2C)cc(C)c1O`?
RE007 growth inh: 3%; Tb PYK inh: -8%

What do the screens show for `COc1cccc(C(=O)Nc2cccc(-c3ccccc3)c2)c1`?
Giardia FBPA inh: 0%; RE007 growth inh: inconclusive; Cycloheximide cs: 42*; Shiga toxin inh: 78*; LmPK inh: -8%; Tb PYK inh: 2%

How did COc1ccc2cc(C(=O)Nc3ccc(S(N)(=O)=O)cc3)sc(=O)c2c1OC do in these assays?
Giardia FBPA inh: 0%; RE007 growth inh: 39%; Cycloheximide cs: -2; Shiga toxin inh: -11; LmPK inh: 3%; Tb PYK inh: 2%

Results for COc1ccc(C)cc1NC(=O)COC(=O)C1COc2ccccc2O1 (configuration not stated) ?
RE007 growth inh: 7%; Tb PYK inh: 28%

What do the screens show for `CCOc1ccc(NC(=O)Cn2c(=O)n(CCC(=O)NCCc3ccccc3)c(=O)c3ccccc32)cc1`?
Tb PYK inh: -9%

What do the screens show for `Cc1ccc(S(=O)(=O)C(CNC(=O)COc2ccccc2)c2ccco2)cc1` (configuration not stated)?
Tb PYK inh: 0%

What do the screens show for `COC(=O)[C@H](C)NC(=O)C/C=C\[C@@H](C)CO`?
Giardia FBPA inh: 0%[12.9 µM]

How did COc1ccc(CNC(=O)CSc2nc3ccc(C)cc3[nH]2)cc1 do in these assays?
Giardia FBPA inh: 4%; RE007 growth inh: 3%; Cycloheximide cs: 26*; Shiga toxin inh: 30; LmPK inh: 3%; Tb PYK inh: -1%

Results for CSCC(=O)NC1CCCc2c1cnn2-c1ccc(C)c(C)c1 (configuration not stated) ?
Giardia FBPA inh: 13%; RE007 growth inh: 0%; Cycloheximide cs: 14; Shiga toxin inh: 58*; LmPK inh: -2%; Tb PYK inh: 2%

How did COc1ccccc1CNC(=O)C(NS(=O)(=O)c1cccs1)C(C)C (configuration not stated) do in these assays?
Tb PYK inh: -1%

How did CC(C)C(=O)O/N=C(\N)c1ccc(Oc2ccc(Cl)cc2)c([N+](=O)[O-])c1 do in these assays?
Giardia FBPA inh: 0%; RE007 growth inh: -1%; Cycloheximide cs: 23*; Shiga toxin inh: 36*; LmPK inh: 0%; Tb PYK inh: 4%

Results for [O-][n+]1onc2c1CCC(=N/O)/C2=N\Nc1ccccc1 ?
Giardia FBPA inh: inconclusive; Cycloheximide cs: 19*; Shiga toxin inh: 55; LmPK inh: inconclusive

What do the screens show for `Cn1cc(CCC(=O)N2CCCC(CCC(=O)NCc3ccccc3F)C2)cn1` (configuration not stated)?
Giardia FBPA inh: -2%; RE007 growth inh: 23%; Cycloheximide cs: 3; Shiga toxin inh: 18; LmPK inh: -15%; Tb PYK inh: 1%

Results for C=CCN=c1scc(-c2ccc(F)cc2)n1/N=C/c1ccccn1 ?
Giardia FBPA inh: 0%; RE007 growth inh: -16%; Cycloheximide cs: 19*; Shiga toxin inh: 90*; LmPK inh: 6%; Tb PYK inh: 1%

Results for CC(=O)Nc1cccc(NC(=O)c2cc3c(=O)n4cccc(C)c4nc3n2C)c1 ?
Tb PYK inh: 5%

Results for Cc1ccc(NC(=O)c2cnn(-c3ccccc3)c2C)cc1 ?
Giardia FBPA inh: -18%; RE007 growth inh: 3%; Cycloheximide cs: 32*; LmPK inh: 1%; Tb PYK inh: -14%

Results for O=C(CCc1ccccc1)NCCc1ccc(F)cc1 ?
Giardia FBPA inh: 4%; RE007 growth inh: -8%; Cycloheximide cs: 27*; Shiga toxin inh: 29; LmPK inh: 4%; Tb PYK inh: 4%

How did COc1ccc(C(=O)OCCN2CCCCC2)cc1 do in these assays?
Giardia FBPA inh: -3%; RE007 growth inh: 14%; Cycloheximide cs: 48*; Shiga toxin inh: 51*; LmPK inh: 8%; Tb PYK inh: -2%

What do the screens show for `Fc1cccc(F)c1-c1nc(-c2ccncc2)no1`?
Giardia FBPA inh: 8%; RE007 growth inh: inconclusive; Cycloheximide cs: 48*; Shiga toxin inh: 86*; LmPK inh: -9%; Tb PYK inh: 3%

How did CCCCn1c(-c2c(Cl)c(C)nn2C)n[nH]c1=S do in these assays?
Giardia FBPA inh: -4%; RE007 growth inh: 16%; Cycloheximide cs: -3; Shiga toxin inh: -4; LmPK inh: -26%; Tb PYK inh: 10µM*

How did Cc1cc(C(=O)CSc2nnc(CCC(N)=O)n2C)c(C)n1C1CC1 do in these assays?
RE007 growth inh: 0%; Tb PYK inh: -24%

What do the screens show for `COc1ccc(-c2nc3ccc(NS(C)(=O)=O)cc3o2)cc1`?
Tb PYK inh: -15%

How did COc1ccc(C(=O)/C=C/Nc2cc(C)ccn2)cc1 do in these assays?
Giardia FBPA inh: -8%; RE007 growth inh: -13%; Cycloheximide cs: 29*; Shiga toxin inh: 38; LmPK inh: 13µM*; Tb PYK inh: -27%

How did N#Cc1c(NC(=O)CSc2nnc(-c3ccccc3)o2)sc2c1CCCC2 do in these assays?
Giardia FBPA inh: 1%; RE007 growth inh: -17%; Cycloheximide cs: 16*; Shiga toxin inh: 52*; LmPK inh: -8%; Tb PYK inh: -13%

How did C[C@@H]1C[C@H]2[C@H]3C[C@@H](F)C4=CC(=O)C=C[C@]4(C)[C@@]3(Cl)[C@@H](O)C[C@@]2(C)[C@@H]1C(=O)COC(=O)C(C)(C)C do in these assays?
Giardia FBPA inh: -5%[21.7 µM]; Tb PYK inh: 0%

How did CCCCCC(=O)N1CCCC(c2nc(-c3ccc(OC)cc3)no2)C1 (configuration not stated) do in these assays?
Giardia FBPA inh: 0%; RE007 growth inh: -10%; Cycloheximide cs: -1; Shiga toxin inh: 7; LmPK inh: 2%; Tb PYK inh: -1%

How did Cc1ccc(-c2csc(Nc3ccccc3)[n+]2CCc2ccccc2)cc1 do in these assays?
Giardia FBPA inh: -1%; RE007 growth inh: -6%; Cycloheximide cs: 23*; Shiga toxin inh: 70*; LmPK inh: -1%; Tb PYK inh: 1%

How did Cc1ccc(Cn2c(CNC(=O)c3ccc(Cl)c([N+](=O)[O-])c3)nc3cccnc32)cc1 do in these assays?
Tb PYK inh: 2%

How did CSc1ccccc1NC(=O)COC(=O)c1ccccc1O do in these assays?
Giardia FBPA inh: 2%; RE007 growth inh: 0%; Cycloheximide cs: 7; Shiga toxin inh: 6; LmPK inh: -1%; Tb PYK inh: 0%

How did O=C(Nc1ccccc1)N1CCC(c2ccccc2)C1 (configuration not stated) do in these assays?
Giardia FBPA inh: 8%; RE007 growth inh: 24%; Cycloheximide cs: 39*; Shiga toxin inh: 83*; LmPK inh: -3%; Tb PYK inh: 0%

How did CC(C)c1ccc(NC(=O)CSc2nc3ccccc3nc2Cc2ccccc2)cc1 do in these assays?
Tb PYK inh: 5%

Source: PubChem (National Center for Advancing Translational Sciences (NCATS))
